# Bioassay records from PubChem BioAssay.
# MLL AF4-AF9 inh – inhibitors of human MLL-AF4/AF9 interaction; P42568; AlphaScreen, biotin-AF4 peptide binding to FLAG-AF9; inhibition, % at 10 µM; 350,000 tested, 0.47% active; AID 651704;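 active = every replicate reaching a set inhibition limit, whatever the replicate mean, cut at about 25% in these data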;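 also: 0% = plate neutral control median and 100% = total signal loss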
# Target sequence (P42568 whole entry, looked up): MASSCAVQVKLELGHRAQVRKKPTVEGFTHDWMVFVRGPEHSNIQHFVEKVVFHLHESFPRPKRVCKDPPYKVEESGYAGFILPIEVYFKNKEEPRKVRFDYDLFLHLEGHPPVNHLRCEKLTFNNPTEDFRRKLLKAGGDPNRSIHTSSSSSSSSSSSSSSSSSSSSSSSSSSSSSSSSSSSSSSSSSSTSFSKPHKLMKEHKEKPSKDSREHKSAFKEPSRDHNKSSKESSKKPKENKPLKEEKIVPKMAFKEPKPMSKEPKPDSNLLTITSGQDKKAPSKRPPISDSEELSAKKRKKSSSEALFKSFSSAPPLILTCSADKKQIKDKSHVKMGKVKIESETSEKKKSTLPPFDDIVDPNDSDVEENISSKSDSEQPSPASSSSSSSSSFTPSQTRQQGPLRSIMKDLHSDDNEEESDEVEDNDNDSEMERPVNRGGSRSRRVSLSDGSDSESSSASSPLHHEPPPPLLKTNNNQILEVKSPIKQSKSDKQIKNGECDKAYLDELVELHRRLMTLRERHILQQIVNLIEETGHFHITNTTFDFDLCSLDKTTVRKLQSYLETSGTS
# RAD52 inh – inhibitors of human RAD52 DNA annealing | inhibition, % at 18.7 µM | recombinant RAD52 DNA annealing, FRET fluorescence | P43351 | 360,000 tested, 0.46% active;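 active = every replicate showing at least 50% inhibition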
# FGF22 binding – shifts melting point of recombinant human FGF22 | Q9HCT0 | recombinant FGF22 thermal shift, SYPRO orange fluorescence; percent of sucrose octasulfate shift, DMSO zero | activity (Tm shift, normalised), % at 9.99 µM | 340,000 tested, 1.5% active;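 active = mean Tm shift, scaled 0 neutral to 100 positive control, at about 1.3% or above, every replicate too, limit read from the data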
# DENV2 CPE rescue – inhibitors of DENV2 cytopathic effect. AID 651640. DENV2-infected cells, cytopathic effect rescue, plate reader. CPE inhibition, % at 9.99 µM. 350,000 tested, 1.7% active; in the data active = CPE inhibition above about 20%, passing the limit was not always enough; tested in BHK-21 cells;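 also: 0% = median of neutral control wells and 100% = median of positive control wells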
# ERAP1 inh – blocks human ERAP1 aminopeptidase activity; recombinant ERAP1, Leu-AMC fluorescence, 60 min; inhibition, % at 10.7 µM; 340,000 tested, 0.15% active; AID 652197;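 active = mean replicate inhibition of at least 30%, or all replicates individually reaching that 30% level; inactive = mean below 30% and not every replicate reaching it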;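 also: 0% = neutral control wells and 100% = L-leucinethiol positive control wells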
# Starred values were filed as active, the others as inactive; ? = inconclusive; . = not tested or not shown. Shown are actives, neighbours in structure and some others; about 4% of the full set was active somewhere.
SMILES,MLL AF4-AF9 inh,RAD52 inh,FGF22 binding,DENV2 CPE rescue,ERAP1 inh
COc1ccc(-c2c(C(=O)c3ccccc3)[nH]c(N)c2C(=O)NCCc2c[nH]c3ccccc23)cc1,.,-5,0,31*,-3
O=C(c1ccccn1)N1CC(=O)N2[C@H](C1)[C@H](c1ccc(C#CCc3ccccc3)cc1)[C@@H]2CO,5,-4,.,54*,0
CCCN1C[C@H](C)[C@H](OC)CN(C)C(=O)c2cc(NC(=O)CC(F)(F)F)ccc2OC[C@H]1C,-2,-9,0,-4,-1
CCOc1cc(-c2sc(Nc3ccc(CC)cc3)n[n+]2-c2ccccc2)ccc1OC,27*,-12,0,-15,-4
O=C(c1ccc2c(c1)OCO2)N1CCCCN2[C@H](C1)[C@@H](c1ccc(-c3ccccc3)cc1)[C@@H]2CO,-3,-14,0,13,2
CO[C@H]1CN(C)C(=O)c2ccc(NS(C)(=O)=O)cc2OC[C@H](C)N(Cc2nccs2)C[C@@H]1C,-4,-16,0,0,0
CC(=O)N1CC2(C1)[C@@H](c1ccccc1)[C@@H](CO)N2CC1CCOCC1,0,-1,0,22*,0
O=C(c1cccc(F)c1)N1CC2(C1)[C@H](c1ccccc1)[C@H](CO)N2C(=O)C1CC1,-3,3,0,34*,1
CCCNC(=O)[C@@]1(C)c2ccccc2C(=O)N(Cc2ccc(OC(F)(F)F)cc2)[C@H]1c1ccc(CO)cc1,-2,-3,0,20*,-2
O=C(CSc1ccc(Cl)cc1)N1CCCC1,-2,-19,1,-1,-1
CC(C)C(=O)Nc1nnc(S(=O)(=O)N2CCc3ccccc32)s1,-2,-14,0,107*,-4
CC(=O)Nc1ccc(Nc2ncnc(N)c2[N+](=O)[O-])cc1,50*,-8,0,1,3
COc1cccc(-c2nc3nc(C)cc(C)n3c2NC2CCCC2)c1,0,-46,0,30*,-1
CN(C(=O)COC(=O)CSc1ccc([N+](=O)[O-])cc1)c1ccccc1,6,-3,0,36*,1
Fc1ccc(CNC2CCN(Cc3ccccc3)CC2)cc1,5,-14,0,35*,-3
C[C@H]1CN([C@@H](C)CO)C(=O)c2cc(NC(=O)Cn3cnnn3)ccc2O[C@H]1CN(C)Cc1ccc(-c2ccccc2)cc1,3,17,.,33*,-1
COc1ccccc1C(=O)N1C[C@H]2[C@@H](c3ccccc31)[C@@H](CO)N2C(=O)C1CCCCC1,1,1,0,9,0
CS/C(=C\[N+](=O)[O-])Nc1ccc(OC(F)(F)F)cc1,-5,-4,0,0,5
O=C(c1cccnc1)N1CCCCN2[C@@H](CO)[C@H](c3ccc(C#Cc4ccccn4)cc3)[C@@H]2C1,-6,-24,0,-4,1
C[C@@H](O)C#Cc1cnc2c(c1)C(=O)N([C@@H](C)CO)C[C@H](C)[C@H](CN(C)C(=O)c1ccc(F)cc1)O2,-5,7,0,-6,0
CCOC(=O)NC(=O)CSc1nnc(C2CC2)n1Cc1ccco1,0,-23,43*,-4,-4
Cc1cccn2c(=O)c3cc(C(=O)NCCN4CCOCC4)c(=N)n(Cc4ccc(F)cc4)c3nc12,-1,44,0,-5,-109
COc1ccc(N2C(=O)C(CC(=O)Nc3ccccc3)N(CCc3ccc(OC)c(OC)c3)C2=O)cc1 (stereo not given),-2,-16,44*,-5,5
C[C@H]1CN([C@@H](C)CO)C(=O)c2cc(C#CC3CC3)cnc2O[C@@H]1CN(C)S(=O)(=O)c1cccc(F)c1,1,-4,0,4,1
CN1C(=O)c2cc(NC(=O)c3ccc(Cl)cc3)ccc2OC[C@@H]2O[C@H](CC(=O)NCc3cccc(F)c3)CC[C@H]21,-1,-9,0,-24,-1
SMILES,MLL AF4-AF9 inh,RAD52 inh,FGF22 binding,DENV2 CPE rescue,ERAP1 inh
C[C@@H]1CN([C@@H](C)CO)C(=O)c2cc(N(C)C)ccc2O[C@H]1CN(C)Cc1ccccc1,-3,-13,0,?,1
COc1ccc2c3c([nH]c2c1)[C@@H](CO)N(Cc1cccc(Cl)c1)CC31CN(C)C1,3,48,0,?,0
COc1ccc2c3c([nH]c2c1)[C@@H](CO)N(Cc1cccc(F)c1)CC31CN(C(C)=O)C1,-2,-41,0,6,-6
C[C@H](O)C#Cc1ccc2c(c1)O[C@@H](CN(C)C(=O)CC1CC1)[C@H](C)CN([C@H](C)CO)S2(=O)=O,3,7,0,6,1
CCOC(=O)[C@H]1[C@H]2COc3ccccc3[C@@H]2N2C(=O)[C@@H](CO)NC(=O)[C@@]12C,-3,-23,0,29*,3
COc1ccc(-n2c(NN)nc3sc4c(c3c2=O)CCCC4)cc1,0,-10,43*,-4,0
O=C(C[C@@H]1CC[C@@H]2[C@H](COC[C@H](O)CN2Cc2cc(F)ccc2F)O1)NCc1ccc(F)cc1,-1,-7,1,4,1
Cc1cc(C(=O)CSc2ncnc3ccccc23)c(C)n1C1CC1,-2,-27,0,28*,-1
CCNc1nc(SC(C)C(=O)Nc2ccccc2)nc(N(C)C)n1 (stereo not given),-1,0,43*,5,-3
CC(C)Oc1ccc(C(=O)NN2C(=O)NC3(CCCCC3)C2=O)cc1,-2,-17,0,68*,0
CN(C)CCCN(C(=O)c1cc(Cl)sc1Cl)c1nc2cc3c(cc2s1)OCO3,28*,37,0,1,-5
Cc1noc(C)c1NC(=O)N[C@H]1C=C[C@@H](CC(=O)N2CCN(C)CC2)O[C@@H]1CO,0,-7,0,-8,-1
CCCN1C[C@H](C)[C@@H](OC)CN(C)C(=O)c2ccc(NC(=O)C3CC3)cc2OC[C@H]1C,-2,9,0,-2,3
Cc1ccc(NCC(=O)N/N=C/c2cc(O)ccc2[N+](=O)[O-])cc1,0,8,43*,7,5
